For 37 compounds, growth results are on record in PubChem BioAssay (NCI).

Each structure is given as a SMILES string. About 83,000 compounds went through this panel and 20% of them were active in at least one assay; those are over-represented in the sample as a whole.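 Note: values are percent growth. 100 is the growth of untreated cells, values between 100 and 0 indicate rising inhibition; between -100 and 0 indicates cell death.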 Values without a mark were called inactive. The source made the active and inactive calls. How the source made its calls: active means growth percent below 10; inactive means the rest.

The test system of one experiment is A498 renal. As to the kind of experiment: NCI-60 one-dose screen, 48 h (100 = growth as untreated, 0 = no growth, -100 = all killed). As to conditions: 10 µM unless noted.
In the case of `O=C1C=CC(=O)N1c1cc(Cl)c(Cl)cc1Cl`, the growth was 105%.
Take `Nc1cccc2cccc([N+](=O)[O-])c12`: the growth is 104%.
Same read-out and setting: the result for `CCc1cnc2ccccc2c1/C=C/c1ccc(N(C)C)cc1` reads 34%; that for `O=[N+]([O-])c1ccc(C2N(Cc3ccc(Cl)cc3)CCN2Cc2ccc(Cl)cc2)cc1`, 88.4%.
Still for that read-out and setting: the same measure for `Oc1ccc2c(c1)CCc1ccccc1-2`: 68.6%; for `COc1cc(/C=C2\SC(=S)N(/C=C/c3nc4ccccc4[nH]c3=O)C2=O)cc(OC)c1OC`: 60%.
Same read-out and setting: the result for `CC(C)(C)CC(C)(C)c1ccc(OCCOCCSC(=N)N)cc1` reads 75.3%.

The next experiment has as its system CCRF-CEM leukemia. Described as above. To be noted: 10 µM unless noted.
`CCOC(=O)c1c(C)[nH]c2ccc(O)cc12`: the growth is 77.5%.
Consider `CC(/C=N/NC(N)=S)Cc1ccc(C(C)C)cc1` (stereo not given), for which the growth is 65.9%.
On to `Nc1ccc(C(=O)/C=C/c2ccccc2)cc1`, for which the growth was 58.7%.
Still for that read-out and setting: the result for `O=C(/C(Cl)=N/O)c1ccc(-c2ccccc2)cc1` reads 8.56% (active); that for `NC(=S)N/N=C\c1nccc2c(N)cccc12`, 8.4% (active).
`COc1cc2c(c(OC)c1OC)-c1ccc(NCc3ccccc3)c(=O)cc1[C@@H](NC(C)=O)CC2`: the growth is 10.1%.
The same measure, in the same setting: the same measure for `CCCCCCCCCCCCCCCCSC(=NCC)NCC`: -48.9% (active); for `CN(Cc1ccccc1)c1ccc(SC#N)cc1`: 10.8%.
`CC(=O)Nc1ccc(C(=O)CCl)cc1`: the growth is -49.9% (active).
Regarding `CCOC(=O)NC(/C=C/c1ccccc1)NC(=O)OCC`, the growth is 98.4%.
Same read-out and setting: the same measure for `CCCCN(CCCC)CCCCCCCCCCO`: 98%.
Still for that read-out and setting: the result for `S=C1SCN(Cc2cccs2)CN1Cc1cccs1` reads 70.9%.
The same measure, in the same setting: the same measure for `CCOC(=O)/C(=C\c1ccc2ccccc2c1)P(=O)(OCC)OCC`: -36.6% (active).
Turning to `COc1ccc(C(Cn2ccnc2)Sc2ccc(Cl)c(Cl)c2)cc1` (stereo not given), the growth was 79.3%.
The same measure, in the same setting: the same measure for `O=[N+]([O-])/C(=C/c1ccccc1)c1ccccc1`: 97.5%.
The same measure, in the same setting: the result for `CCCCCCC1N=C(N)N=C(N)N1c1cccc(Cl)c1` (stereo not given) reads 28.7%.
Still for that read-out and setting: the result for `Cc1nc(Sc2nc3ccc([N+](=O)[O-])cc3s2)sc1C` reads -13.5% (active).
Regarding `Fc1ccc(NCCS)cc1`, the growth is 96.6%.
As for `OCCOSCCO`, the growth was 107%.
On the same count and under the same terms, the result for `COc1cc(OC)c(/C=C/c2c3ccccc3cc[n+]2C)c(OC)c1` reads 18.2%; that for `O=C/C=C/c1ccc([N+](=O)[O-])cc1`, 87.6%; that for `COc1ccc2nc3cc(Cl)ccc3c(NCCCCCN3CCCCC3)c2c1`, -27.6% (active).
As for `O=C1C=CC(=O)N1c1cc(Cl)c(Cl)cc1Cl`, the growth was 37.5%.
For the compound `Nc1cccc2cccc([N+](=O)[O-])c12`, the growth was 102%.
On the same count and under the same terms, the result for `CCc1cnc2ccccc2c1/C=C/c1ccc(N(C)C)cc1` reads 32.9%.
The same measure, in the same setting: the same measure for `O=[N+]([O-])c1ccc(C2N(Cc3ccc(Cl)cc3)CCN2Cc2ccc(Cl)cc2)cc1`: 83.5%; for `Oc1ccc2c(c1)CCc1ccccc1-2`: 97.3%.
`COc1cc(/C=C2\SC(=S)N(/C=C/c3nc4ccccc4[nH]c3=O)C2=O)cc(OC)c1OC`: the growth was 91.7%.
`CC(C)(C)CC(C)(C)c1ccc(OCCOCCSC(=N)N)cc1`: the growth was 0.0306% (active).

The subject of another experiment is MOLT-4 leukemia. Described as above. As to conditions: 10 µM unless noted.
Regarding `CCOC(=O)c1c(C)[nH]c2ccc(O)cc12`, the growth is 105%.
As to `CCC1CCCCN1C(=S)N/N=C(\C)c1ccccn1` (stereo not given), the growth is 13.3%.
Regarding `CC(/C=N/NC(N)=S)Cc1ccc(C(C)C)cc1` (stereo not given), the growth was 67.7%.
For the compound `Nc1ccc(C(=O)/C=C/c2ccccc2)cc1`, the growth is 75.4%.
Still for that read-out and setting: the result for `Cc1oc2c(C)c3oc(=O)cc(C)c3cc2c1CCl` reads 63.6%; that for `O=C(/C(Cl)=N/O)c1ccc(-c2ccccc2)cc1`, 83.3%; that for `CC(C)c1ccc(Nc2n[nH]c(=S)s2)cc1`, 97.6%.
Turning to `NC(=S)N/N=C\c1nccc2c(N)cccc12`, the growth was 3.28% (active).
For `COc1cc2c(c(OC)c1OC)-c1ccc(NCc3ccccc3)c(=O)cc1[C@@H](NC(C)=O)CC2`, the growth was 3.29% (active).
Still for that read-out and setting: the result for `CCCCCCCCCCCCCCCCSC(=NCC)NCC` reads -47.7% (active).
For the compound `CN(Cc1ccccc1)c1ccc(SC#N)cc1`, the growth was 55.4%.
On the same count and under the same terms, the result for `CC(=O)Nc1ccc(C(=O)CCl)cc1` reads 73.6%.
Same read-out and setting: the same measure for `O=[N+]([O-])c1ccc(N2CCN(Cc3ccccc3)CC2)c2c1no[n+]2[O-]`: -29.8% (active); for `CCCCN(CCCC)CCCCCCCCCCO`: 83%.
As for `S=C1SCN(Cc2cccs2)CN1Cc1cccs1`, the growth was 100%.
Still for that read-out and setting: the same measure for `CCOC(=O)/C(=C\c1ccc2ccccc2c1)P(=O)(OCC)OCC`: -25.1% (active); for `Nc1ccc(Oc2ccccc2)c(Cl)c1`: 97.9%; for `COc1ccc(C(Cn2ccnc2)Sc2ccc(Cl)c(Cl)c2)cc1` (stereo not given): 64.1%.
As to `O=[N+]([O-])/C(=C/c1ccccc1)c1ccccc1`, the growth is 99%.
Still for that read-out and setting: the same measure for `CCCCCCC1N=C(N)N=C(N)N1c1cccc(Cl)c1` (stereo not given): 25.4%; for `O=C1C=CC(=O)N1C1CCCCCCCCCCC1`: 6.51% (active); for `Cc1nc(Sc2nc3ccc([N+](=O)[O-])cc3s2)sc1C`: -7.45% (active).
As for `Fc1ccc(NCCS)cc1`, the growth was 95.3%.
Still for that read-out and setting: the same measure for `OCCOSCCO`: 104%; for `CC(C)(C)c1ccc(O)c(Br)c1`: 112%.
As for `O=C/C=C/c1ccc([N+](=O)[O-])cc1`, the growth was 82.1%.
Regarding `COc1ccc2nc3cc(Cl)ccc3c(NCCCCCN3CCCCC3)c2c1`, the growth was -19.5% (active).
Turning to `COc1cc(-c2ccc(-[n+]3nc(-c4ccc([N+](=O)[O-])cc4)nn3-c3ccc([N+](=O)[O-])cc3)c(OC)c2)ccc1-[n+]1nc(-c2ccc([N+](=O)[O-])cc2)nn1-c1ccc([N+](=O)[O-])cc1`, the growth is 17.9%.
Turning to `O=C1C=CC(=O)N1c1cc(Cl)c(Cl)cc1Cl`, the growth is 95.5%.
Turning to `CCc1cnc2ccccc2c1/C=C/c1ccc(N(C)C)cc1`, the growth is 33.9%.
Same read-out and setting: the result for `O=[N+]([O-])c1ccc(C2N(Cc3ccc(Cl)cc3)CCN2Cc2ccc(Cl)cc2)cc1` reads 80.3%; that for `Oc1ccc2c(c1)CCc1ccccc1-2`, 103%; that for `COc1cc(/C=C2\SC(=S)N(/C=C/c3nc4ccccc4[nH]c3=O)C2=O)cc(OC)c1OC`, 91.2%.
For `CC(C)(C)CC(C)(C)c1ccc(OCCOCCSC(=N)N)cc1`, the growth is 14.4%.
